Source: ChEMBL document CHEMBL3988442, “University of Dundee, Small-Polar-MMV Screening Library” (2021)
In all, about 48,000 compounds went through this assay and about 13,000 (27%) showed an effect of 50% or more. The list shows a part of the results.

What follows are compounds tested on Wolbachia pipientis (assay: Anti-Wolbachia Cell-Based Screen). Conditions: 5 µM.
Assay type: functional
Design: scale not given: in the data most compounds retested in dose-response had high values

SMILES	Percent Effect
CC(C)c1noc(CN2CCC3(CCCO3)CCC2=O)n1 (stereo unspecified)	-7.858%
CCNc1ncc(C(=O)N(C)Cc2nc3ccccc3n2C)cn1	-2.006%
COCCN(CCOC)C(=O)c1ccn(-c2ccccc2Cl)n1	2.098%
O=C(NC1COC2(CCN(CC3CCC3)CC2)C1)c1ccccn1.O=C(O)C(F)(F)F (stereo unspecified)	9.161%
Cc1cc(C)c2c(N3CCC(C(=O)N4CCCC4)CC3)ncnc2n1	96.05%
COc1c(C2CCCN2C(=O)c2ccc(O)nc2)c(C)nn1C (stereo unspecified)	97.38%
NC(=O)C(NCc1ccc(Cl)s1)c1ccccc1 (stereo unspecified)	-5.898%
Cc1cc(NC(=O)CNC2CCCN(c3cccnn3)C2)on1 (stereo unspecified)	92.8%
CNC(=O)N1CCC2(CC1)c1ncc(C)n1CCN2C.O=C(O)C(F)(F)F.O=C(O)C(F)(F)F	93.19%
COCc1nc(CN2C(=O)OC[C@@H]2C(C)C)no1	7.812%
CC1c2cc(F)ccc2CCN1CCCS(=O)(=O)C(C)C (stereo unspecified)	-15.92%
COCCN1CCO[C@@H]2CN(C(=O)c3ccc4[nH]ccc4c3)CC[C@@H]2C1	-49.46%
Cc1occc1C(=O)N1CCC(C(O)c2ccc(Cl)cc2)CC1 (stereo unspecified)	-7.182%
CN(C)c1nc2n(c(=O)n1)CCN2C(=O)Nc1ccccc1	0.604%
COCCC(=O)N1CCC2(CC1)CC(c1ccccc1)CN(C)C2 (stereo unspecified)	9.484%
CCc1nc(CCNC(=O)Nc2ccc(C(=O)NC)cc2C)cs1	3.747%
O=C(c1cncc(N2CCCC3(CCNCC3)CC2)n1)N1CCCCC1	3.422%
CC(=O)c1cc(CN2C[C@H]3CC[C@@H]2CN(Cc2c(C)noc2C)C3)cs1	0.576%
CC(C)c1nncn1CCNC(=O)c1c(O)cc(F)cc1F	158.6%
O=C(CN1CCCC1c1nc(Cc2ccc(F)cc2)no1)NC1CC1 (stereo unspecified)	6.491%
CC[C@H](C)[C@H](N)C(=O)Nc1nc(-c2cnc(N3CCOCC3)nc2)cs1	101.5%
COC(=O)N1CCCC(NC(=O)NCc2csc(C)n2)C1 (stereo unspecified)	-0.338%

SMILES	Percent Effect
Cc1cc(CN2CC[C@H]3C[C@H](C(=O)Nc4cccnc4C)O[C@@H]3C2)no1.O=C(O)C(F)(F)F.O=C(O)C(F)(F)F	0%
Cc1noc(C2CN(Cc3ccc4c(c3)CCO4)C2)n1.O=C(O)C(=O)O	22.63%
O=C(Cn1cc(C2CC2)nn1)NC(c1ccc(Cl)cc1)C1CC1 (stereo unspecified)	-3.06%
Cc1cccc(NC(=O)Cc2cnc3n(C)c(=O)[nH]c(=O)n23)c1	101.4%
O=C(C1CC1)N1CCc2c(ncnc2NCCc2nc3c(s2)CCC3)C1	7.369%
Cc1ccccc1-n1ccnc1S(=O)(=O)Cc1nsc(N(C)C)n1	22.74%
COc1ccccc1C1CNC(=O)c2nc(-c3nccn3C)[nH]c2C1 (stereo unspecified)	6.875%
CC(C)n1cnnc1CN(C)CC1CCOC1 (stereo unspecified)	-3.944%
CCNC(=O)CN(CC)C(=O)c1cc(-c2cccc(Cl)c2)no1	-7.468%
CN(C)S(=O)(=O)N1C[C@@H](OCc2ccccn2)[C@H]2OCCC[C@H]21	-8.506%
CC(C)Oc1cc(N2CCC(N3CCC(O)CC3)CC2)nc(N)n1	11.59%
Cc1nc(CN2CCN(C(C)c3nc(C4CC4)no3)CC2)no1 (stereo unspecified)	103.1%
CC(NCc1ccccc1CN1CCCC1=O)c1ccc(C#N)cc1 (stereo unspecified)	-5.192%
O=C(NCc1cn2c(n1)CN(Cc1cccnc1)CC2)C1CCC1.O=C(O)C(F)(F)F.O=C(O)C(F)(F)F	-2.2%
CC(=O)NCCc1ccc(S(=O)(=O)N(C)C(C)C(C)(C)C)s1 (stereo unspecified)	-15.89%
CC(C)(C)c1ccc2c(c1)CCN2C(=O)c1nc(=O)[nH][nH]1	2.994%
COCCN(C(=O)c1cnccn1)c1nc2c(s1)CCc1c-2cnn1C	99.99%
O=C(O)C(F)(F)F.O=C(c1ccccn1)N1CCn2cnc(COCC3CC3)c2C1	22.66%
CC(C)C(=O)NC1CCCN(C(=O)c2cc3ccccc3cc2O)C1 (stereo unspecified)	101.9%
COc1ccc(N2CCCC3(C2)CN(c2nncs2)CCO3)cc1 (stereo unspecified)	-4.383%
COc1ccc(-c2noc(C(N)CCSC)n2)cc1OC (stereo unspecified)	100.4%
COc1ccc(-c2nc(CCNCc3ccncc3)co2)cc1	89.2%

SMILES	Percent Effect
Cc1nc(C2CCCC2)sc1C(N)=O	-5.82%
CCCC(C)NCc1cccnc1N1CCN(c2ccccn2)CC1 (stereo unspecified)	8.499%
Cn1ccc(C(=O)N2CCOC(c3ccc(C(N)=O)cn3)C2)n1 (stereo unspecified)	91.81%
Fc1cccc(C(NCc2ncc[nH]2)c2ccccn2)c1 (stereo unspecified)	-5.246%
Cn1ccnc1CN1C[C@H](N2CCOCC2)[C@@H]2OCCC[C@@H]21.O=C(O)C(F)(F)F.O=C(O)C(F)(F)F.O=C(O)C(F)(F)F	-9.409%
NC(=O)c1ccc(NC(=O)N2CCN(c3cccs3)CC2)c(F)c1	-5.895%
Cc1nc2ccccn2c1CN1C[C@@H](CN(C)CCO)[C@@H](CO)C1	-4.106%
Cn1ccc(-c2cc(C(=O)N3CCC(O)CC3)c3ccccn23)n1	101.1%
CCc1c(C)nc2n(c1=O)CC(C(=O)NCc1cccs1)CS2 (stereo unspecified)	101.3%
Cc1csc(CNC(=O)NCC(O)c2ccc(F)cc2)n1 (stereo unspecified)	8.268%
Cc1cc(C)c2nc(C)cc(C(=O)NC(C)c3nnn[nH]3)c2c1 (stereo unspecified)	1.105%
CC(CC#N)N(C)Cc1ccc(F)cc1C#N (stereo unspecified)	3.658%
Cc1ccc(C)c(C(C(=O)O)N2CCCN(Cc3ccccn3)CC2)c1 (stereo unspecified)	19.25%
COC(=O)N1CC(C)=C(C)CN1C(=O)Nc1cccc(Cl)c1	127.6%
Cn1ncc2c(=O)[nH]c(CN(Cc3ccco3)C3CCCC3)nc21	8.263%
Nc1nc(CCC(=O)N2C[C@H](c3ccccc3)[C@@H](N)C2)cs1	-7.394%
Cc1nn(C)c(N(C)C)c1CNCc1nnc2n1CCCCC2.Cl	5.74%
CCOCC(=O)N1CC[C@H]2OCC[C@@H](c3nnc(C)o3)[C@H]2C1	13.01%
O=C1CCCN1CC1CN(C(=O)CC2CCCC2)Cc2nccn2C1 (stereo unspecified)	-15.1%
CC(C)Cc1cc(-c2cc(-c3ccc[nH]3)nc(N)c2C#N)n[nH]1	126.8%
O=C1CCCN1Cc1nnc2n1CCCN(C(=O)c1ccco1)C2	122.9%
CC(C)(O)CCc1cccc(C(=O)NCC2CN(S(C)(=O)=O)CCO2)c1 (stereo unspecified)	-12.96%
